Source: PubChem
An excerpt weighted towards active compounds, which were near 8.2% of everything screened.
ELG1 DNA repair: blocks ELG1-dependent DNA repair in HEK293T cells; HEK293T ELG1-luciferase reporter, luminescence, 16 h; DNA damage induced by 5-fluorouridine; Potency, µM (titrated, usually from 46.1 µM), usual class: inhibitors; 330,000 tested, 2.3% active; AID 504467; also: nearly all actives have a fitted effect of over 55% in size
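Overnight (16 hr) co-exposure of 2,000 cells/well to 5-fluorouridine and compound at 37 °C preceded detection. Luciferase was quantified via ONE-Glo luminescence; loss of signal denotes inhibition.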
KB-3-1 cytotox: kills parental KB-3-1 adenocarcinoma cells | KB-3-1 viability, CellTiter-Glo ATP luminescence, 72 h | Potency, µM (highest dose often 46.1 µM), actives largely listed as cytotoxic | 400,000 tested, 1.4% active; also: nearly all actives have a fitted effect of over 60% in size
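Cytotoxicity measured as CellTiter-Glo luminescence after 72 h at 37 C. Compound titrations were pinned onto drug-naive KB-3-1 parental adenocarcinoma cells grown in DMEM with 10% FBS, and normalized data fitted to concentration-response curves.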
MCF10A rereplic: induces DNA re-replication in MCF 10a normal breast cells; Potency, µM (doses to about 46.1 µM), hits mostly activators; 350,000 tested, 2.9% active; MCF 10A DNA re-replication, Hoechst nuclear intensity, 48 h; also: nearly all actives have a fitted effect of over 50% in size
KB-V1 MDR tox: KB-V1 MDR subline cytotoxicity | Potency, µM (highest dose often 46.1 µM), usual class: cytotoxic | 400,000 tested, 3.4% active | KB-V1 MDR cells viability, CellTiter-Glo, 72 h | AID 1347076; also: nearly all actives have a fitted effect of over 60% in size
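Cytotoxicity toward P-gp-expressing KB-V1 cells was determined as loss of CellTiter-Glo luminescence after 72 h at 37 degrees C. Compounds were tested in quantitative HTS format across a concentration range, with curves fitted to normalized data.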
SW480 rerep: inducers of DNA re-replication in SW480 colon cancer cells; 340,000 tested, 1.8% active; SW480 DNA re-replication, Hoechst DNA content imaging, 48 h; Potency, µM (series often up to 46.1 µM), hits mostly activators; also: nearly all actives have a fitted effect of over 55% in size
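SW480 cells exposed to compounds for 48 hr at 37 C, 5% CO2, then Hoechst-stained 40 min. Nuclear DNA content imaged by fluorescence scanning (405 nm excitation, 500-530 nm emission); re-replication scored as increased high-intensity nuclei.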
A number is an active result; [ ] = another dose, or the depositor's remark. Calls follow the shape of the dose curve; as a rule, active = well fitted curve in the direction sought with a large enough effect; inconclusive = small, poorly fitted or top-dose-only effect, or another doubt; inactive = no such curve, though single readings can be large; an effect the other way counts as inactive or inconclusive.

How did Cc1cc(NC(=O)COC(=O)c2cnccn2)ccc1Br do in these assays?
ELG1 DNA repair: inconclusive; KB-3-1 cytotox: inactive; MCF10A rereplic: inactive; KB-V1 MDR tox: inconclusive; SW480 rerep: inactive

Results for COc1ccc(C2C(C#N)=C(N)Oc3cc(O)ccc32)cc1 (centres undefined) ?
KB-3-1 cytotox: inactive; MCF10A rereplic: inactive; KB-V1 MDR tox: inactive; SW480 rerep: inactive[1.84 µM]

Results for Nc1ccn([C@@H]2O[C@H](CNCc3ccc(-c4cc(C(F)(F)F)ccc4Cl)o3)[C@@H](O)[C@H]2O)c(=O)n1 ?
KB-3-1 cytotox: inactive; KB-V1 MDR tox: inactive

What do the screens show for `Cn1c(=O)nc2n(Cc3ccccc3)c3cccc(Cl)c3cc-2c1=O`?
ELG1 DNA repair: inactive; KB-3-1 cytotox: inactive; MCF10A rereplic: inactive; KB-V1 MDR tox: 21µM; SW480 rerep: inactive

What do the screens show for `CCN1CCN(c2oc(-c3ccccc3C)nc2S(=O)(=O)c2ccccc2)CC1`?
ELG1 DNA repair: inactive; KB-3-1 cytotox: inactive; MCF10A rereplic: inactive; KB-V1 MDR tox: inactive; SW480 rerep: inactive

Results for COc1ccc(Cl)cc1NC(=O)CN(C)C(=O)c1cc(=O)c2ccccc2o1 ?
ELG1 DNA repair: inconclusive; KB-3-1 cytotox: inactive; MCF10A rereplic: inactive; KB-V1 MDR tox: inactive; SW480 rerep: inconclusive

Results for N#Cc1ccc(N2Cc3ccccc3C2=NC(=O)c2cccnc2Cl)cc1 ?
ELG1 DNA repair: inconclusive; KB-3-1 cytotox: inconclusive; MCF10A rereplic: inconclusive; KB-V1 MDR tox: 16µM; SW480 rerep: inactive

What do the screens show for `COc1cc2cc(CNc3ccccc3)c(=O)n(CC(=O)Nc3ccccc3)c2cc1OC`?
KB-3-1 cytotox: inactive; KB-V1 MDR tox: inconclusive

What do the screens show for `Cc1c(C(=O)Nc2ccc(-c3nnc4n3CCCCC4)cc2)oc2ccc(Br)cc12`?
ELG1 DNA repair: inconclusive; KB-3-1 cytotox: inactive; MCF10A rereplic: inactive; KB-V1 MDR tox: 8.2µM; SW480 rerep: inactive

What do the screens show for `O=C(NC(c1ccc(-c2ccccc2)cc1)c1cnccn1)C1CCN(Cc2cccs2)CC1` (centres undefined)?
KB-3-1 cytotox: inactive; KB-V1 MDR tox: inactive

What do the screens show for `CCc1cc2c3c(c1)C1(C(=O)N3C(C)(C)C=C2C)C(C#N)=C(N)Oc2[nH]c(=O)[nH]c(=O)c21` (centres undefined)?
ELG1 DNA repair: inconclusive; KB-3-1 cytotox: inconclusive; MCF10A rereplic: inconclusive; KB-V1 MDR tox: inconclusive; SW480 rerep: 4.1µM

What do the screens show for `CCOC(=O)c1c(NC(=O)CN2C(=O)NC(C)(c3ccccc3)C2=O)sc(C)c1C` (centres undefined)?
ELG1 DNA repair: inconclusive; KB-3-1 cytotox: 16.4µM; MCF10A rereplic: 10.3µM; KB-V1 MDR tox: 16.4µM; SW480 rerep: inconclusive

How did CC(NC(=O)C(Cc1ccccc1)N1C(=O)C2C3CCC(C3)C2C1=O)c1ccccc1 (centres undefined) do in these assays?
ELG1 DNA repair: inactive; KB-3-1 cytotox: inactive; MCF10A rereplic: inactive; KB-V1 MDR tox: 7.3µM; SW480 rerep: inactive

What do the screens show for `Cc1cccc(COc2ccc(/C=N/NC(=O)c3nnn(-c4nonc4N)c3COc3ccc(F)cc3)cc2)c1`?
ELG1 DNA repair: inconclusive; KB-3-1 cytotox: inconclusive; MCF10A rereplic: 14.6µM; KB-V1 MDR tox: inactive; SW480 rerep: inconclusive

What do the screens show for `CCc1ccc(CN2CCc3nc(Nc4ccc5c(c4)OCCO5)ncc3C2)cc1`?
KB-3-1 cytotox: inactive; KB-V1 MDR tox: inconclusive

Results for COc1ccc2sc(N(CCCN(C)C)C(=O)c3ccc(S(=O)(=O)N4CCc5ccccc5C4)cc3)nc2c1 ?
ELG1 DNA repair: inconclusive; KB-3-1 cytotox: inconclusive; MCF10A rereplic: inconclusive; KB-V1 MDR tox: 23.1µM; SW480 rerep: inactive

Results for Cc1nc(-c2ccc(F)cc2)c(CC(=O)N(C)CC(=O)Nc2ccc(Br)cc2C)s1 ?
ELG1 DNA repair: inactive; KB-3-1 cytotox: inactive; MCF10A rereplic: inactive; KB-V1 MDR tox: inactive; SW480 rerep: inactive

How did c1ccc(Nc2nc(-c3ccccc3)nc3ccccc23)cc1 do in these assays?
ELG1 DNA repair: inactive; KB-3-1 cytotox: inactive; MCF10A rereplic: inconclusive; KB-V1 MDR tox: inactive; SW480 rerep: inconclusive

Results for CSc1nnc(-c2ccccc2N=Cc2c(C)[nH]n(-c3ccccc3)c2=O)c(=O)[nH]1 ?
ELG1 DNA repair: inactive; KB-3-1 cytotox: inactive; MCF10A rereplic: inactive; KB-V1 MDR tox: inactive; SW480 rerep: inactive

How did Cc1ccc([C@H]2C[C@H](O)[C@@H](n3cc(COC(=O)c4ccccc4)nn3)CN2C(=O)c2cccs2)cc1 do in these assays?
KB-3-1 cytotox: inconclusive; KB-V1 MDR tox: inactive

What do the screens show for `COc1cccc(Nc2nc(C(N)c3ccccc3)cs2)n1` (centres undefined)?
KB-3-1 cytotox: inactive; KB-V1 MDR tox: inactive

How did c1ccc(CC2CCN(C3=Nc4cccc5cccc3c45)CC2)cc1 do in these assays?
ELG1 DNA repair: inactive; KB-3-1 cytotox: inactive; MCF10A rereplic: 9.2µM; KB-V1 MDR tox: inconclusive; SW480 rerep: inconclusive

What do the screens show for `O=C(NNC(=O)c1ccccc1-n1cccc1)c1ccc(Cl)nc1`?
ELG1 DNA repair: inactive; KB-3-1 cytotox: inactive; MCF10A rereplic: inactive; KB-V1 MDR tox: inactive; SW480 rerep: inactive

What do the screens show for `O=C(NCC1CCN(Cc2cccc(F)c2)CC1)c1cc2ccc3cccnc3c2[nH]1`?
KB-3-1 cytotox: inconclusive; KB-V1 MDR tox: inactive

What do the screens show for `Oc1ccc(CN2CCCCC2)c2cccnc12`?
ELG1 DNA repair: inconclusive; KB-3-1 cytotox: inconclusive; MCF10A rereplic: inactive; KB-V1 MDR tox: inconclusive; SW480 rerep: inactive

What do the screens show for `CCOC(=O)c1c(NC(=S)N2CCN(C)CC2)sc2c1CCN(C(=O)OCC)C2`?
ELG1 DNA repair: 16µM; KB-3-1 cytotox: inactive; MCF10A rereplic: inconclusive; KB-V1 MDR tox: inactive; SW480 rerep: inconclusive

Results for CCN(CC)c1ccc(N=Cc2ccc(N(CC)CC)cc2O)cc1 ?
ELG1 DNA repair: inactive; KB-3-1 cytotox: inconclusive; MCF10A rereplic: inactive; KB-V1 MDR tox: inactive; SW480 rerep: inconclusive

How did Cc1cccc(NC(=O)/C(C#N)=C/c2ccc(Sc3ccccc3)o2)c1C do in these assays?
ELG1 DNA repair: inactive; KB-3-1 cytotox: inactive; MCF10A rereplic: 18µM; KB-V1 MDR tox: inactive; SW480 rerep: inconclusive

Results for CCN1C(=O)C(CC(=O)NCCc2ccccc2)N(NC(=O)c2ccc(Br)cc2)C1=S (centres undefined) ?
KB-3-1 cytotox: inactive; KB-V1 MDR tox: inconclusive

Results for O=C(Nc1ccc2oc(-c3ccccc3)nc2c1)C1CCCO1 (centres undefined) ?
ELG1 DNA repair: inconclusive; KB-3-1 cytotox: inconclusive; MCF10A rereplic: inactive; KB-V1 MDR tox: inconclusive; SW480 rerep: inactive

What do the screens show for `COc1ccc(C(=O)Nc2ccc3c(c2)OCCO3)cc1`?
ELG1 DNA repair: inconclusive; KB-3-1 cytotox: inactive; MCF10A rereplic: inconclusive; KB-V1 MDR tox: inconclusive; SW480 rerep: 7.3µM

What do the screens show for `CCN1C(=O)[C@H]2[C@@H](c3ccc(-c4ccc(Cl)c(Cl)c4)c(OC)c3)N3CCCC[C@@]3(C(=O)OC)[C@H]2C1=O`?
ELG1 DNA repair: inactive; KB-3-1 cytotox: 21µM; MCF10A rereplic: inactive; KB-V1 MDR tox: inconclusive; SW480 rerep: inactive

What do the screens show for `CCOC(=O)C1CCCN(CCC(=O)Nc2ccc(OC)cc2OC)C1` (centres undefined)?
KB-3-1 cytotox: inactive; KB-V1 MDR tox: inactive

Results for COc1cc(C(=O)NC23CC4CC(CC(C4)C2)C3)cc(OC)c1OC ?
ELG1 DNA repair: inactive; KB-3-1 cytotox: inactive; MCF10A rereplic: inactive; KB-V1 MDR tox: inactive; SW480 rerep: inconclusive
